Assay outcomes (PubChem BioAssay)
Rows were chosen to be rich in hits. Some 3.9% of all compounds tested hit in one or more screens of this group.
Eya2 inh = Eya2 (human) phosphatase inhibition; O00167; recombinant Eya2, OMFP fluorescence dephosphorylation (OMFP is methylfluorescein phosphate); Potency, µM (top dose mostly 76.9 µM), usual class: inhibitors; hit rate 0.006% among 330,000; AID 488837
Target sequence (O00167 whole entry, looked up): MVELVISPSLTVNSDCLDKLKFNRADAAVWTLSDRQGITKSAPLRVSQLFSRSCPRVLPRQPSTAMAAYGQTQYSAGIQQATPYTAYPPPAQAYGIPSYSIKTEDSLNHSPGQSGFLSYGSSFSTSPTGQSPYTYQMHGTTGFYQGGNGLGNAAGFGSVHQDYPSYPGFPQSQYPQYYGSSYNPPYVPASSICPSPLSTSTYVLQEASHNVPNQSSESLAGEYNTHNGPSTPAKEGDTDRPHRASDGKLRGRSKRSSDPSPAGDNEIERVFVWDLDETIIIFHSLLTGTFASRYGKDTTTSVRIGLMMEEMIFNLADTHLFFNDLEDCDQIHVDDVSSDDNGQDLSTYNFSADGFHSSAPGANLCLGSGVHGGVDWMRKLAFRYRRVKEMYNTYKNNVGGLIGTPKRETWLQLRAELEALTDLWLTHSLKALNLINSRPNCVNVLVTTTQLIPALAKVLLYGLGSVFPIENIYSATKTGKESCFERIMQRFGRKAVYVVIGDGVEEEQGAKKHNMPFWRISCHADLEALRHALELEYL
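Eya2 protein (added as 0.2 uM solution) was preincubated with compound for 10 min at ambient temperature in 50 mM HEPES pH 7.5, 50 mM NaCl, 5 uM MgCl2, 0.05% BSA, 1 mM DTT. OMFP (added at 50 uM) then reacted 10 min; fluorescence read at 485/525 nm.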
D1 agonist = agonists of human D1 dopamine receptor; P21728; HEK293 T-REx D1 cells, calcium flux, agonist mode; activation, % at 2 µM; hit rate 1% among 360,000; in the data active = activation above about 30%
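Inducible HEK293 T-REx D1 cells, force-coupled to calcium signalling, were plated at 4000 cells/well with tetracycline and held overnight at 30 C. After no-wash calcium dye loading, compound-evoked calcium rise over 180 s flagged agonists.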
D1 PAM = potentiators of human D1 dopamine receptor | HEK293 TREx D1 cells, calcium flux, dopamine EC20 potentiation | potentiation, % at 10 µM | hit rate 0.036% among 360,000 | AID 504651; in the data active = potentiation above about 30%
D1 antagonist = antagonists of human D1 dopamine receptor; hit rate 3.2% among 360,000; HEK293 TREx D1 cells, calcium flux, dopamine EC80; active compounds read low; activity change, negative = inhibition, % at 10 µM; in the data active = activity change below about -30%
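Tetracycline-induced HEK293 T-REx cells with force-coupled D1 receptor were loaded with a no-wash calcium dye. Compound was added after a 10 s baseline and read kinetically for 180 s; EC80 dopamine was then added and calcium flux followed another 180 s.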
USP2a block = USP2a (human) protease inhibition. USP2 core, Ub-CHOP2 coupled fluorogenic reporter, 485/531. Potency, µM (highest dose often 38.3 µM), actives largely listed as inhibitors. hit rate 0.01% among 330,000
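Deubiquitinase activity read as fluorescence (485/531 nm) after Ub-CHOP2 cleavage activates the enterokinase reporter on its substrate; USP2 core 10nM, Ub-CHOP2 and substrate 25nM each, 30min compound preincubation then 60min RT; data normalized to NEM, curves fitted.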
GALK inh = galactokinase (human) inhibition; P51570; Purified GALK, Kinase-Glo residual ATP luminescence; Potency, µM (highest dose often 57.5 µM), hits mostly inhibitors; hit rate 0.007% among 270,000
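Galactose (100 uM) and ATP (35 uM) were turned over by 5 nM GALK for 1 h at RT. Kinase-Glo Plus then converted the remaining ATP into a luminescent signal.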
Large screens that a line does not name were inactive. Unless noted, calls come from the whole dose curve; as a rule, active = well fitted inhibition curve with a large enough effect; inconclusive = small, poorly fitted or top-dose-only effect, or effect the other way; inactive = flat fitted curve, though single readings scatter.

O=C(Nc1ccccc1N1CCOCC1)c1ccccc1NS(=O)(=O)c1ccc(F)cc1	D1 antagonist -86.9
COc1ccccc1-c1ccc(/C=C2/C=C(C)OC2=O)o1	none (no result: GALK inh)
CCOC(=O)c1cc2c(=O)n3ccccc3nc2n(CCOC)c1=NC(=O)c1c(-c2ccccc2Cl)noc1C	none (no result: Eya2 inh, USP2a block, GALK inh)
C=C(C)CSC1=C(C#N)C(c2ccsc2)CC(=O)N1 (configuration not stated)	D1 antagonist -39
COc1ccc(-c2noc(CSc3nnc(C)n3-c3ccc(OC)cc3)n2)cc1	none (no result: Eya2 inh, USP2a block, GALK inh)
COc1ccc(Nc2nc(-c3c[nH]c4ccccc34)cs2)cc1	D1 antagonist -39
CC(Oc1ccc2ccccc2c1)C(=O)NNC(=O)Nc1ccccc1 (configuration not stated)	D1 antagonist -37
COC(=O)c1ccccc1NS(=O)(=O)c1cc2c(cc1C)N(C)CCO2	none (no result: Eya2 inh, USP2a block, GALK inh)
COc1ccc(-c2noc(N3CCC(C(=O)Nc4ccccc4Cl)CC3)n2)cc1	D1 antagonist -33.6 (no result: GALK inh)
Cc1ccccc1CCNC(=O)c1ccc2c(c1)c(C)c(C)n2Cc1ccccc1	none (no result: Eya2 inh, USP2a block, GALK inh)
CN1CCN(NC(=O)NC2CCCCC2)CC1	D1 antagonist -39
CCC(=O)c1cc(F)ccc1OCC(=O)N1CCN(c2ccc(F)cc2)CC1	D1 antagonist -34
COc1ccccc1-c1nnc2n(CCc3ccccc3)c(=O)c3ccccc3n12	none (no result: Eya2 inh, USP2a block, GALK inh)
CC(NS(=O)(=O)c1ccc(Br)cc1)c1ccccc1 (configuration not stated)	D1 antagonist -34
CCC(=O)Nc1ccccc1-c1nc2ccccc2n(C(C)C(=O)Nc2ccc(OC)cc2)c1=O (configuration not stated)	D1 antagonist -30.9 (no result: Eya2 inh, USP2a block, GALK inh)
O=C(Cn1c(=O)n(Cc2ccc(C(=O)NCc3ccc4c(c3)OCO4)cc2)c(=O)c2ccccc21)Nc1cccc(Cl)c1	none (no result: Eya2 inh, USP2a block, GALK inh)
CCc1ccc(-n2nc(C)c3c(C(=O)N4CCN(c5ccccc5)CC4)cc(C)nc32)cc1	D1 antagonist -36 (no result: Eya2 inh, USP2a block, GALK inh)
COc1cc2c(=O)n(CCc3ccccc3)c(=O)n(CC(=O)Nc3ccccc3)c2cc1OC	none (no result: Eya2 inh, USP2a block, GALK inh)
CCCN1C(=O)c2[nH]nc(-c3ccccc3O)c2C1c1ccc(OCc2ccccc2)c(OCC)c1 (configuration not stated)	none (no result: Eya2 inh, USP2a block, GALK inh)
CC(=O)Nc1ccc(NC(=O)COc2ccc3c(c2)CCC3)cc1	D1 antagonist -35
CNc1nc2cc([N+](=O)[O-])c([N+](=O)[O-])cc2nc1NC	D1 agonist 39.4
CCOC(=O)C1CCCN(C(=O)COc2ccccc2O)C1 (configuration not stated)	none
N#CCCN(C(=O)COC(=O)c1ccc(CNS(=O)(=O)c2ccc(F)c(Cl)c2)cc1)c1ccc(F)cc1	D1 antagonist -32.8
CCOc1ccc(C(=O)c2nc3c(n2O)CCCCC3)cc1	none
Cc1ccc(NS(=O)(=O)c2ccc3[nH]c(=O)oc3c2)cc1Cl	none (no result: GALK inh)
COC(=O)C1=NN(C(=O)c2ccc(Cl)cc2)C(O)(c2ccccc2)C1 (configuration not stated)	D1 agonist 30
COc1ccccc1CNC(=O)CN(C)S(=O)(=O)c1ccc2c(c1)c(=O)n(C)c(=O)n2C	D1 antagonist -37
COC(=O)C1=C(C)N(Cc2ccccc2)C(=NCC2CC2)N[C@H]1c1ccc(Br)cc1	D1 antagonist -79.9 (no result: GALK inh)
Cc1cc(=O)oc2cc(OC(C)C(=O)Nc3nccs3)ccc12 (configuration not stated)	D1 antagonist -37.0
Cc1ccc(C(=O)Nc2ccc(Cc3ccncc3)cc2)cc1[N+](=O)[O-]	D1 antagonist -35
CC(C(=O)Nc1ccc2c(c1)OCCO2)n1nnc(-c2ccccc2)n1 (configuration not stated)	D1 antagonist -53
O=C(COc1ccccc1Cl)Nc1ccc(N2CCN(C(=O)c3ccccc3)CC2)cc1	D1 antagonist -52
CCCCCn1c(=N)c(S(=O)(=O)c2ccccc2)cc2c(=O)n3ccccc3nc21	D1 antagonist -62 (no result: Eya2 inh, USP2a block, GALK inh)
CN(C)c1ccc(CNCCC(Cc2ccccc2)c2ccco2)cc1 (configuration not stated)	Eya2 inh inconclusive, D1 agonist 47.5
COc1ccc(NC(=O)CN(C)C2CCCCC2)cc1Cl	D1 antagonist -45
CCCOC(=O)CSc1nc(N)c(C#N)c(CC)c1C#N	D1 antagonist -40
CCOC(=O)c1ccc(NC(=S)Nc2cccc(N)n2)cc1	D1 antagonist -34
Nc1nc(Cl)nc2c1ncn2C1CC(O)C(CO)O1 (configuration not stated)	none (no result: GALK inh)
CCn1cc(C(=O)N2CCN(c3cccc(Cl)c3)CC2)c(=O)c2cc(S(=O)(=O)N3CCC(C)CC3)ccc21	none (no result: Eya2 inh, USP2a block, GALK inh)
CCCSc1ncc(Cl)c(C(=O)Nc2c(C(=O)Nc3ccc(OC)cc3)oc3ccccc23)n1	none (no result: Eya2 inh, USP2a block, GALK inh)
COc1cc(CNCCN(C)C)c(Br)cc1OCC(=O)NCc1ccccc1	D1 antagonist -34
COc1cccc(CNC(=O)c2cccn2-c2nnc(N3CCCC3)s2)c1	none (no result: Eya2 inh, USP2a block, GALK inh)
COc1ccc(OC)c(NC(=O)c2ccc(-c3nc(CSc4ccccc4)c(C)o3)cc2)c1	D1 antagonist -32 (no result: Eya2 inh, USP2a block, GALK inh)
Cc1nc2ccccn2c(=O)c1NC(=O)c1ccccc1Cl	none (no result: Eya2 inh, USP2a block, GALK inh)
CCCCn1c(N)c(N(Cc2ccccc2OC)C(=O)c2c(CC)noc2C)c(=O)[nH]c1=O	D1 antagonist -44
Cc1cc(Nc2ccccc2Cl)n2nc(-c3ccco3)nc2n1	none (no result: Eya2 inh, USP2a block, GALK inh)
COc1ccc(OC)c(NC(=O)C(=O)NNC(=O)C23CC4CC(CC(C4)C2)C3)c1	D1 agonist 40
CCc1cccc(NC(=O)c2cnc(SC)nc2-c2ccccc2)c1	none (no result: Eya2 inh, USP2a block, GALK inh)
COc1ccc(N2CCN(CCCNC(=O)c3nnc(Cc4ccccc4Cl)o3)CC2)cc1	none (no result: Eya2 inh, USP2a block, GALK inh)
Cc1cc(C)nc(SCC(=O)n2c3c(c4ccccc42)CCCC3)n1	none
Cc1ccc2cc(C#N)c(N3CCCN(C(=O)c4cnccn4)CC3)nc2c1	none
CN(C)c1ccc(CNC(=O)C2CCCN(S(=O)(=O)c3ccc4c(ccn4C)c3)C2)cc1 (configuration not stated)	none (no result: Eya2 inh, USP2a block, GALK inh)
Cc1ccc(-c2c(C#N)c(N)nc3c2CCCCC3)o1	D1 antagonist -48, USP2a block inconclusive
CCN(CC)c1ccc(C2C(C(N)=O)=C(C)Nc3nc(SCc4ccccc4Cl)nn32)cc1 (configuration not stated)	none (no result: Eya2 inh, USP2a block, GALK inh)
O=c1cc(-c2ccccc2)n2c(SCc3ccccc3Cl)nnc2[nH]1	none (no result: Eya2 inh, D1 antagonist, USP2a block, GALK inh)
O=C(Cn1nc(-c2ccccc2)ccc1=O)NCc1ccc2c(c1)OCO2	D1 PAM 33
Cc1ccc(CNC(=O)Cc2ccc(NC(=O)N3CCSc4ncccc43)cc2)cc1	none (no result: Eya2 inh, USP2a block, GALK inh)
COC(=O)N1C(=O)[C@](c2ccsc2)(C(C)C)N1C(=O)OC	D1 antagonist -67.2 (no result: GALK inh)
Cc1cccc(NC(=O)CSc2nnc(CNC(=O)c3c(F)cccc3Cl)o2)c1C	none (no result: Eya2 inh, USP2a block, GALK inh)
O=C(Nc1cccc(S(=O)(=O)N2CCOCC2)c1)c1cc2ccccc2o1	none
Cn1ncc(Cl)c1C(=O)N/N=C/c1ccccn1	none
